The sample as a whole holds a higher share of hits than the screen did.
NS1 function inh: influenza NS1 inhibition; Potency, µM (highest dose often 46.1 µM), for inactives: top-dose activity, positive = more growth; 270,000 compounds, 0.4% hits; AID 2326; calls by dose curve; further: potency means the concentration at half of the fitted maximal effect; actives are rising curves; nearly all actives have a fitted effect of over 50% in size
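A cell-based growth assay was used: compounds that relieve NS1-induced slow growth of budding yeast raise OD600. Assay medium was yeast nitrogen base with ammonium sulphate and -URA supplement, pH 6.0, with 2% galactose.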
SARS PLP yeast: SARS-CoV PLP inhibition in yeast; S. cerevisiae expressing SARS-CoV PLpro, growth rescue; Potency, µM (top dose mostly 32.9 µM), inactives show top-dose activity, positive = growth rescue, usual class: activators; 330,000 compounds, 0.19% hits; calls by dose curve; further: potency means the concentration at half of the fitted maximal effect; 0% is about no effect; nearly all actives have a fitted effect of over 55% in size
CHX counter: counter-screen for Shiga toxin inhibitors: cycloheximide protein synthesis inhibition; cell reporter, cycloheximide protein synthesis inhibition counterscreen; max response, %; AID 2314; 300,000 compounds, 12% hits; in the data active means max response mostly above about 13%, no sharp cut-off; inactive means mostly below about 14%; further: read at 38.3 µM for the half of the compounds with a filed dose; 0% is about no effect
LmPK inh: LmPK (Leishmania mexicana) enzyme inhibition. purified LmPK, Kinase-Glo ATP luminescence, 1 h. 290,000 compounds, 0.37% hits. Q27686. Potency, µM (highest dose often 57.5 µM), for the others: at the highest dose activity change, negative = inhibition, most hits filed as inhibitors; further: potency means the concentration at half of the fitted maximal effect; on the % scale 0 is the no-effect control and ±100 the full control effect
Target sequence (Q27686 whole entry, looked up): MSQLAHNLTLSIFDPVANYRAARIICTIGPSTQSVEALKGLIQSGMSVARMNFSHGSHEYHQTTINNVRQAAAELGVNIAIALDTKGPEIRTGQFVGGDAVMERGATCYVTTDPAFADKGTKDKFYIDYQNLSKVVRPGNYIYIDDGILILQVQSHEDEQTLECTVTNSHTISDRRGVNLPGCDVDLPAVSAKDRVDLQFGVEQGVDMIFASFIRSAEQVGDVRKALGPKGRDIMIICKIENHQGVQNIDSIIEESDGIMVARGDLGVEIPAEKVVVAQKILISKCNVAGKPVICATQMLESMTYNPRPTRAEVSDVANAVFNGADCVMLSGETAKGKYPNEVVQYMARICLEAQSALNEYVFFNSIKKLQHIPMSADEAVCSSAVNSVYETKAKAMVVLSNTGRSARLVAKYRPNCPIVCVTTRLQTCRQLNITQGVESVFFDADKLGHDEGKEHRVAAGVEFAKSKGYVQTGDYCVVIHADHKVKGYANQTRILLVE
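ATP generated from ADP (0.1 mM) and PEP (0.5 mM) by 0.1 nM LmPK over 1 h at room temperature (pH 7.2 imidazole buffer) was detected by coupled luciferase luminescence. Values were normalized to uninhibited and no-enzyme wells.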
Shiga toxin inh: blocks Shiga toxin action in Vero cells; inhibition, % at 38.7 µM; 290,000 compounds, 9.2% hits; AID 2315; Vero cells, Shiga toxin protein synthesis inhibition reporter; in the data active means inhibition mostly above about 28%, no sharp cut-off; inactive means mostly below about 43%; further: 0% is about no effect
Tb PYK inh: inhibitors of Trypanosoma brucei pyruvate kinase; Q57TT1; TbPYK enzyme, Kinase-Glo Plus ATP luminescence, 45 min; Potency, µM (top dose mostly 76.8 µM), without a hit: top-dose activity, negative = inhibition, actives largely listed as inhibitors; 410,000 compounds, 0.12% hits; AID 624173; further: potency means the concentration at half of the fitted maximal effect; on the % scale 0 is the no-effect control and ±100 the full control effect; nearly all actives have a fitted effect of over 50% in size
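Readout: single end-point luminescence (Kinase-Glo Plus, 10 min). Reaction conditions were TbPYK/substrate plus 130 uM ADP, 45 min at RT, pH 7.2 TEA buffer. No-enzyme wells served as controls, and data were normalized before concentration-response fitting.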
Starred values were filed as active, the others as inactive. Unless noted, the call rests on the fitted dose curve; in most records, active means well fitted curve in the direction sought with a large enough effect; inconclusive means small, poorly fitted or top-dose-only effect, or another doubt; inactive means no such curve, though single readings can be large; an effect the other way counts as inactive or inconclusive.

How did O=C(O)c1ccccc1Nc1ccccc1C(=O)O do in these assays?
NS1 function inh: inconclusive; SARS PLP yeast: 3%; CHX counter: 2; LmPK inh: -2%; Shiga toxin inh: -8; Tb PYK inh: -3%

Results for Cc1ccc2oc(-c3cccc(NC(=S)NC(=O)c4cccs4)c3)nc2c1 ?
NS1 function inh: 3%; SARS PLP yeast: 4%; CHX counter: 41*; LmPK inh: -8%; Shiga toxin inh: 24*; Tb PYK inh: -1%

How did Clc1ccc(-c2cn3cccnc3n2)cc1Cl do in these assays?
NS1 function inh: -64%; SARS PLP yeast: -15%; CHX counter: 26*; LmPK inh: -1%; Shiga toxin inh: 61; Tb PYK inh: 3%

What do the screens show for `O=C(NNC(=O)c1cccs1)c1ccc(Cl)c(Cl)c1`?
NS1 function inh: -1%; SARS PLP yeast: -5%; CHX counter: -1; LmPK inh: 1%; Shiga toxin inh: 24; Tb PYK inh: 5%

Results for O=C(/C=C/c1ccco1)Oc1ccc(C(=S)N2CCOCC2)cc1 ?
SARS PLP yeast: 9%; CHX counter: 35*; LmPK inh: 18%; Shiga toxin inh: 41; Tb PYK inh: -14%

Results for Cc1c(C)c2c(OCC(=O)N3CCC[C@H]3C(=O)O)cc3c(c2oc1=O)CCC(C)(C)O3 ?
NS1 function inh: inconclusive; SARS PLP yeast: 2%; CHX counter: -1; LmPK inh: 0%; Shiga toxin inh: 8; Tb PYK inh: 1%

What do the screens show for `N#Cc1ccc(C(=O)NC2=NCCS2)cc1`?
NS1 function inh: 0%; SARS PLP yeast: -2%; CHX counter: 34*; LmPK inh: 1%; Shiga toxin inh: 104*; Tb PYK inh: -1%

What do the screens show for `Cc1cccn2cc(COc3cccc([N+](=O)[O-])c3)nc12`?
NS1 function inh: -1%; SARS PLP yeast: -1%; CHX counter: 22*; LmPK inh: 2%; Shiga toxin inh: 61*; Tb PYK inh: -5%

Results for O=C(c1ccncc1)N1CCC[C@@]2(CCN(C(c3ccccc3)c3ccccc3)C2)C1 ?
Tb PYK inh: -2%

How did Cc1oc(-c2cccc(C(F)(F)F)c2)nc1CN1CCOCC1 do in these assays?
NS1 function inh: -1%; SARS PLP yeast: -1%; CHX counter: 26*; LmPK inh: 2%; Shiga toxin inh: 54*; Tb PYK inh: -1%

Results for Cc1noc(C)c1COc1ccc(C(=O)Nc2ccccn2)cc1 ?
NS1 function inh: -26%; SARS PLP yeast: -4%; CHX counter: 44*; LmPK inh: 6%; Shiga toxin inh: 89*; Tb PYK inh: -1%

Results for CN(CCc1ccccc1)C(=O)CC1C(=O)NCCN1Cc1ccccn1 (configuration not stated) ?
Tb PYK inh: -16%

Results for COc1ccc(-n2c(-c3cc(-c4ccccc4)sc3N)n[nH]c2=S)cc1 ?
NS1 function inh: inconclusive; SARS PLP yeast: -1%; CHX counter: 0; LmPK inh: 1%; Shiga toxin inh: -21; Tb PYK inh: 9%

Results for Cc1cc(C)c(C)c(S(=O)(=O)Nc2ccc3cn[nH]c3c2)c1C ?
SARS PLP yeast: 7%; Tb PYK inh: 0%

How did COc1cccc(Nc2nc(N)nc(C(F)(F)F)n2)c1 do in these assays?
NS1 function inh: -35%; SARS PLP yeast: -2%; CHX counter: 16; LmPK inh: 0%; Shiga toxin inh: 59; Tb PYK inh: 2%

What do the screens show for `Cc1ccc2oc(=O)c3cc(C(=O)N4CCN(c5ccccc5F)CC4)sc3c2c1`?
Tb PYK inh: -3%

How did O=C(COc1ccc(Cl)cc1Cl)NC1CC1 do in these assays?
Tb PYK inh: 5%

What do the screens show for `O=C(O)c1cnn(-c2nc(-c3cccc(F)c3)cs2)c1C(F)(F)F`?
NS1 function inh: -2%; SARS PLP yeast: 0%; CHX counter: 10; LmPK inh: 12%; Shiga toxin inh: 25; Tb PYK inh: -3%

Results for Clc1ccc(-c2nnc3sc(-c4ccc(Br)o4)nn23)cc1 ?
NS1 function inh: 11%; SARS PLP yeast: -2%; CHX counter: 1; LmPK inh: 2%; Shiga toxin inh: -12; Tb PYK inh: 3%

What do the screens show for `CCOc1ccc(/C=N/N(C)c2ccccc2)cc1OC`?
NS1 function inh: -10%; SARS PLP yeast: -3%; CHX counter: 25*; LmPK inh: 8%; Shiga toxin inh: 64*; Tb PYK inh: -10%

How did C/C(CC(=O)Nc1ccc(Cl)c(C(F)(F)F)c1)=N\NC(N)=S do in these assays?
NS1 function inh: 5%; SARS PLP yeast: 0%; CHX counter: 20*; LmPK inh: 4%; Shiga toxin inh: 73; Tb PYK inh: -15%

How did CCC(=O)Nc1ccc(-c2cc3ccccc3oc2=O)cc1 do in these assays?
NS1 function inh: -1%; SARS PLP yeast: -1%; CHX counter: 38*; LmPK inh: -2%; Shiga toxin inh: 107*; Tb PYK inh: -2%

Results for COc1ccc(NC(=O)c2cccc([N+](=O)[O-])c2)cc1 ?
SARS PLP yeast: 1%; CHX counter: 59*; LmPK inh: -4%; Shiga toxin inh: 76*; Tb PYK inh: -1%

Results for Cc1ccc(N=Nc2[nH]c3ccccc3c2O)cc1 ?
NS1 function inh: -3%; SARS PLP yeast: -2%; CHX counter: 68*; LmPK inh: 1%; Shiga toxin inh: 152*; Tb PYK inh: -28%

Results for CC(=O)Nc1ccc(NC(=O)C(C)OC(=O)C2CCCCC2)cc1 (configuration not stated) ?
SARS PLP yeast: 0%; Tb PYK inh: -7%

How did COc1ccc(CNc2ccc(N3CCOCC3)cc2)cc1 do in these assays?
NS1 function inh: inconclusive; SARS PLP yeast: 6%; CHX counter: 22*; LmPK inh: 0%; Shiga toxin inh: 73; Tb PYK inh: -5%

Results for COc1ccccc1-n1c(CNC(=O)c2cccs2)n[nH]c1=S ?
SARS PLP yeast: -1%; CHX counter: 0; LmPK inh: inconclusive; Shiga toxin inh: -3; Tb PYK inh: inconclusive

How did CCOc1ccc(NS(=O)(=O)c2ccc3[nH]cc(C(=O)N4CCCC4)c(=O)c3c2)cc1 do in these assays?
Tb PYK inh: 1%

How did CCC1CN(C(=O)Nc2cccc(OC)c2)c2ccccc2O1 (configuration not stated) do in these assays?
Tb PYK inh: 4%

Results for CC(C)c1ccc(-c2cc(C(=O)N3N=C(C(F)F)CC3(O)C(F)F)c3ccccc3n2)cc1 (configuration not stated) ?
NS1 function inh: -4%; SARS PLP yeast: -70%; CHX counter: 23*; LmPK inh: 3%; Shiga toxin inh: 83*; Tb PYK inh: 4%

What do the screens show for `Cc1nnc(N/N=C/c2ccccc2O)n1N`?
SARS PLP yeast: -4%; CHX counter: 17*; LmPK inh: -1%; Shiga toxin inh: 31*; Tb PYK inh: 0%
